The full list was thinned out, with hits kept by preference.
TNAP act mid DEA: human TNAP activation, intermediate phosphate acceptor; purified TNAP, CDP-star luminescence, 100 mM DEA, 30 min; stronger effect = higher value; scale: 0 levamisole-inhibited, 1 vehicle-only enzyme; activation factor at 20 µM; 64,000 tested, under 10 active;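 active = activation factor of at least 2 at 20 µM, relative to controls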
FXIIa mix inh: inhibitors of human coagulation factor XIIa, pooled mixtures | purified FXIIa, fluorogenic substrate | 62,000 tested, 0.2% active | P00748 | inhibition, % at 5 µM
Target sequence (P00748 20-372 limits assumed): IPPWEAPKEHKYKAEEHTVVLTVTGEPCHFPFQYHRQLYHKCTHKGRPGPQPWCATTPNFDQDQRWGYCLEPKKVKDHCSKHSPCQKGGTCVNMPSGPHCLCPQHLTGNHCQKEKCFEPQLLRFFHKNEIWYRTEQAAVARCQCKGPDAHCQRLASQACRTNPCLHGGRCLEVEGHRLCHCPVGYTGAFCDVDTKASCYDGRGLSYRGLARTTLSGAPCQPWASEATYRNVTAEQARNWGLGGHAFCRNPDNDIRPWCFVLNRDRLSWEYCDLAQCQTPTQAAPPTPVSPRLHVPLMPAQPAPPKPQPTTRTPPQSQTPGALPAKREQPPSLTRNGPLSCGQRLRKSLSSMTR
Target sequence (P00748 373-615 limits assumed): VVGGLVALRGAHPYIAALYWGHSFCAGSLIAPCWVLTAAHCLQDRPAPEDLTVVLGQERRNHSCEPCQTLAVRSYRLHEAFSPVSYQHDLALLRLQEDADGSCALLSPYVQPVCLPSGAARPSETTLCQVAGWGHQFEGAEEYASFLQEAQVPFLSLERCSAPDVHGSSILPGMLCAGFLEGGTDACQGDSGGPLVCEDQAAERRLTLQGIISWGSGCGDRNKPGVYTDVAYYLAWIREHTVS
FXIa inh mix: inhibitors of human coagulation factor XIa, pooled mixtures; P03951; purified FXIa, fluorogenic substrate; inhibition, % at 5 µM; 62,000 tested, 0.19% active;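 note: each value is inhibition by a whole ten-compound pool holding the compound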
Calb biofilm kill: kills Candida albicans biofilms. C. albicans biofilm + clotrimazole, Alamar Blue. inhibition, % at 6 µM. 85,000 tested, 0.14% active;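 active = inhibition above 20%; inactive = inhibition below 20%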;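 note: preformed 24 hr biofilms exposed to compound for 48 hr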
D1 allo mod: allosteric modulators of human D1 dopamine receptor; AID 641; P21728; 58,000 tested, 5.9% active; HEK293 D1, CRE-luciferase, dopamine EC30 potentiation; actives deviate in either direction; B-score at 10 µM;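 active = luminescence count or its row- and column-corrected plate score outside the 99.7% band of the plate's sample wells, on either side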
HePTP inh: human HePTP phosphatase inhibition. inhibition, % at 20 µM. P35236. AID 521. 110,000 tested, 0.64% active. recombinant HePTP phosphatase activity, OD absorbance; in the data active = inhibition above about 50%
Numbers stand for hits; 0 = inactive; - = no result given; ! = not confirmed by another sample. Cut-off read from the data, not from the text of the source, unless noted: active = inhibition above about 20% (passing the limit was not always enough); inactive = the rest.

SMILES	TNAP act mid DEA	FXIIa mix inh	FXIa inh mix	Calb biofilm kill	D1 allo mod	HePTP inh
FC(F)(F)c1cc(-c2ccccc2)nc(N2CCCCC2)n1	0	0	0	0	0	0
CCOC(=O)C1=C(C)N=c2s/c(=C\c3ccc(N4CCOCC4)o3)c(=O)n2C1c1ccc(F)cc1 (stereo unspecified)	-	-	-	-	-	0
O=C(Cn1nc(-c2ccccc2)nc1-c1ccccc1)OC1CCCCC1	-	-	-	0	-	-
c1ccc2nc(-c3nc4ccccc4o3)ccc2c1	0	0	0	0	-3.9	0
Cc1ccc2nc(/C(C#N)=C\c3ccc(Br)cc3)[nH]c2c1	-	-	-	-	-	0
O=C(COc1ccccc1[N+](=O)[O-])Nc1ccc(-c2nc3ncccc3o2)cc1	-	-	-	-	-	65
COc1cc(/C=C2\SC(=S)N(CC(=O)O)C2=O)cc(OC)c1OC	-	-	-	-	-	0
CCOc1ccc(N(CC(=O)Nc2cc(C)ccc2C)S(=O)(=O)c2ccc(SC)cc2)cc1	-	-	-	-	-	0
Cc1cc(OCC(=O)Nc2ccc(-c3nc4ncccc4o3)cc2)ccc1Cl	-	-	-	-	-	63
Cc1ccc(N2CCN(/N=C\c3ccccc3OCC(=O)O)CC2)cc1	-	-	-	-	-	0
O=C(Nc1ccccc1C(=O)NCCc1ccccc1)c1cccnc1	-	-	-	-	-	0
COCCn1c(CN2CCN(c3cccc(Cl)c3)CC2)nc2c1c(=O)n(C)c(=O)n2C	0	0	0	0	-3.5	0
CCCN1C(=O)C(O)(C2COC(C)(C)CC2=O)c2ccccc21 (stereo unspecified)	-	-	-	-	-	0
Cc1cc(N2C(=O)NC(=O)/C(=C\c3ccco3)C2=O)ccc1Br	-	-	-	-	-	80
CN(C)c1nc(N)nc(-c2cccnc2)n1	0	0	0	0	4.6	0
CC(C)(C)C1(C)OC(O)(C(F)(F)C(F)F)CC1=O (stereo unspecified)	-	-	-	-	-	104
Cc1cccc(C)c1NC(=O)COc1ccc(Br)cc1	-	-	-	-	-	0
CC(C)c1ccc(/C=C/C(=O)Nc2ccc(C(N)=O)cc2)cc1	-	-	-	-	-	104
COc1ccc(CCNC(=O)c2cc(-c3ccccc3)on2)cc1OC	0	47	0	0	0	0
O=C(Nc1nc2cc3c(cc2s1)OCO3)C1=COCCO1	0	0	0	0	-8.3	0
Clc1ccc(-n2nnnc2Sc2ncnc3sccc23)cc1	0	0	0	0	-2.9	0
Cn1c(C(=O)N2CCCCCC2)cc2c(=O)n(C)c3ccccc3c21	0	0	0	0	0	0
Cc1cc(C)c(N2C(=O)c3ccc(-c4nc5ccccc5c(=O)o4)cc3C2=O)c(C)c1	-	-	-	-	-	0
CN1CCN(c2nc(-c3ccncc3)nc3ccccc23)CC1	0	0	0	0	-3.8	0
CN(C)c1ccc(N/C=C/C(=O)c2ccccc2)cc1	0	0	0	0	-4.4	0
SMILES	TNAP act mid DEA	FXIIa mix inh	FXIa inh mix	Calb biofilm kill	D1 allo mod	HePTP inh
Cc1cc(C(=O)CN2C(=O)c3ccccc3S2(=O)=O)c(C)n1CC1CCCO1 (stereo unspecified)	0	0	0	0	-5.7	0
CC1=NN(c2ccc(S(N)(=O)=O)cc2)C(=O)/C1=C\c1ccc2c(c1)OCO2	-	-	-	-	-	63
O=C(O)CCCCCC1CCNC(=O)N1 (stereo unspecified)	-	-	-	-	-	0
COc1ccc(N2CC(C(=O)N/N=C/c3c(Cl)cccc3Cl)CC2=O)cc1 (stereo unspecified)	-	-	-	-	-	0
COc1cc(C2CC(=O)NC(SCC(N)=O)=C2C#N)cc(Br)c1O (stereo unspecified)	-	-	-	-	-	0
N=C1S/C(=C\c2ccc(-c3cccc(C(=O)O)c3)o2)C(=O)N1c1ccc2c(c1)OCO2	-	-	-	-	-	103
CCCN1C(=O)c2cc(C(=O)NC3CCCCCC3)ccc2C1O (stereo unspecified)	0	0	0	0	-3.18	0
Cc1c(C(=O)NC2CCSC2=O)cccc1[N+](=O)[O-] (stereo unspecified)	-	-	-	-	-	55
CC(C)c1ccc(NC(=O)c2csnn2)cc1	0	0	0	0	-4.5	0
O=C(CCn1[nH]c(=O)c2ccccc2c1=O)OC1CCCCC1	0	0	21	0	0	0
COc1ccc(CCNC(=O)c2ccccc2)cc1OC	-	-	-	-	-	0
Cc1ccc(C)n1-n1c(C)nc2scc(-c3cccs3)c2c1=O	0	0	0	0	0	0
CCOc1cc(/C=C2/NC(=S)NC2=O)cc(Cl)c1OCC	-	-	-	-	-	0
COCCn1c(SCc2nnc(-c3ccccc3)o2)nc2sc3c(c2c1=O)CCC3	0	0	0	-	-5	0
CC(C)c1ccc(-c2nnn(CCC(=O)O)n2)cc1	0	0	0	0	-3.6	0
Nc1nc(-c2nc3ccccc3[nH]2)cs1	0	0	0	0	-2.8	0
O=S1(=O)Nc2c(ccc3cccnc23)-c2ccccc21	0	0	0	-	-3.6	0
O=C(O)c1cccc(N2C(=O)CC(Nc3ccc(N4CCOCC4)cc3)C2=O)c1 (stereo unspecified)	-	-	-	-	-	61
Cc1ccc(OCc2nc(-c3ccncc3)no2)c(Br)c1	-	-	-	-	-	0
O=C(c1ccc(CN2CCOCC2)cc1)N1CCC(Cc2ccccc2)CC1	0	0	0	0	-3.3	0
CCOc1cc(C)nc(NCc2ccccc2)n1	-	-	-	0	-	-
Cn1c(=N)c(S(=O)(=O)c2ccc(Cl)cc2)cc2c(=O)n3ccccc3nc21	0	0	0	0	4.8	0
COc1ccccc1N=c1scc(-c2ccc3c(c2)NC(=O)CO3)n1CC1CCCO1 (stereo unspecified)	0	0	0	0	-2.8	0
Clc1ccc(-c2nnc(SCc3ccon3)o2)c(Cl)c1	-	-	-	0	-4.7	-
Cc1ccc(C)c(Cn2cnc3c(cnn3C(C)(C)C)c2=O)c1	-	0	0	0	-2.58	-
SMILES	TNAP act mid DEA	FXIIa mix inh	FXIa inh mix	Calb biofilm kill	D1 allo mod	HePTP inh
CCc1cc(C)nc2cc(-c3ccccc3)nn12	-	-	-	-	-	0
Cc1ccc(N=Cc2cccc(C)c2O)c(O)c1	-	-	-	-	-	0
COCCCNC(=O)CCCn1c(=O)c2ccccc2n(CC(=O)Nc2c(C)cc(C)cc2C)c1=O	0	0	0	0	-6.96	0
Cc1ccc2nc3c(cc(C#N)c(=O)n3CC3CCCO3)c(=O)n2c1 (stereo unspecified)	0	0	0	0	-3.6	0
COc1cc(C2C(C#N)=C(N)Oc3cc(C)oc(=O)c32)ccc1OC(=O)N1CCOCC1 (stereo unspecified)	0	0	0	0	-3.72	0
CCCN1C(=O)c2cc(C(=O)O)ccc2C1O (stereo unspecified)	0	0	0	0	0	0
COc1ccc(C(=O)Nc2ccc(N3CCCC3)cc2)cc1	-	-	-	80	-	-
COC(=O)C1=C(C)NC(C)=C(C(=O)OC)C1c1ccc(Br)cc1	-	-	-	-	-	0
CCCCCn1c(NC2CCCCC2)nc2c1c(=O)[nH]c(=O)n2C	0	0	0	-	5.68	0
Cc1noc(C)c1CSc1nc2ccccc2c(=O)n1-c1ccccc1	0	0	0	-	5.3	0
CC1=NN(c2ccc(Cl)c(Cl)c2)C(=O)/C1=C/c1ccc2c(c1)OCO2	-	-	-	-	-	0
O=C(O)c1nn2c(C(F)(F)F)c3c(nc2c1Cl)-c1ccccc1CC3	-	-	-	-	-	70
O=c1/c(=C\c2ccc(-c3cccc(Cl)c3)o2)sc2nc3ccccc3n12	-	-	-	-	-	0
Cc1ccc2nc(Nc3ccccc3)c(C=O)c(=O)n2c1	-	-	-	-	-	0
COc1ccc(Cl)cc1N1C(=O)C2CCCN2C1c1sccc1C (stereo unspecified)	0	0	0	0	-2.35	0
O=C(O)c1ccccc1C(=O)c1ccc(Cl)c(N2C(=O)C=CC2=O)c1	-	-	-	-	-	0
CCN(CC)C(=O)c1sc(NC(=O)c2cc3ccccc3oc2=O)c(C#N)c1C	-	-	-	-	-	0

Screening results deposited in PubChem by several laboratories.
